HCV inhibitor – qHTS Assay for Inhibitors of Hepatitis C Virus (HCV). Huh7.5.1 HCVcc-Cre infection, luciferase reporter, 44 h. Potency, µM (titrated, usually from 41.8 µM), usual class: inhibitors. 3.4% of 340,000 active. AID 651820, 2012
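Antiviral activity was scored by luciferase reporter output from cells infected with HCVcc-Cre (~0.5 moi) in presence of compound, 44 h infection period, cells seeded 1,000/well 4 h prior.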
AMA1 RON2 block – qHTS for Inhibitors of AMA1-RON; Towards Development of Antimalarial Drug Lead: Primary Screen. Plasmodium falciparum AMA1 (3D7) - RON2 peptide interaction. AlphaScreen AMA1-biotinylated RON2 peptide binding. Potency, µM (highest dose often 58.2 µM), actives largely listed as inhibitors. 0.2% of 360,000 active. AID 720542, 2013; further: nearly all actives have a fitted effect of over 45% in size
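AMA1 (3D7) with his tag at 25 nM final met compounds first, then biotinylated RON2 peptide at 25 nM; detection used donor plus acceptor beads, 10 µg/mL apiece, read by AlphaScreen after 30 min at room temperature.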
Shiga inhibitor – A qHTS for Small Molecule Inhibitors of Shiga Toxin; AID 2315, 2010; 9.2% of 290,000 active; Vero cells, Shiga toxin protein synthesis inhibition reporter; inhibition, % at 38.7 µM; in the data active means inhibition mostly above about 28%, no sharp cut-off; inactive means mostly below about 43%
Pf growth 48h – Primary qHTS for delayed death inhibitors of the malarial parasite plastid, 48 hour incubation; P. falciparum luciferase growth in erythrocytes, 48 h; Potency, µM (titrated, usually from 28.7 µM), hits mostly inhibitors; 5.9% of 310,000 active; AID 504832, 2011
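In quantitative HTS format, infected erythrocytes bearing luciferase-reporter parasites were treated for a single generation at 37 C. Luminescence after adding detection reagent served as the growth measure.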
Pf growth 96h – Primary qHTS for delayed death inhibitors of the malarial parasite plastid, 96 hour incubation; P. falciparum luciferase reporter growth, 96 h; Potency, µM (series often up to 28.7 µM), actives largely listed as inhibitors; 6.9% of 320,000 active; AID 504834, 2011
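P. falciparum expressing integrated firefly luciferase, in erythrocytes at 2% hematocrit, 0.05% parasitemia, incubated with compounds 96 h at 37 C, 5% CO2. Growth inhibition read as loss of luminescence; two-generation exposure targets delayed-death apicoplast inhibitors.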
CHX counter – Cycloheximide Counterscreen for Small Molecule Inhibitors of Shiga Toxin; cell reporter, cycloheximide protein synthesis inhibition counterscreen; max response, %; 12% of 300,000 active; AID 2314, 2010; in the data active means max response mostly above about 13%, no sharp cut-off; inactive means mostly below about 14%; further: read at 38.3 µM for the half of the compounds with a filed dose
Hits are given with their value; . = inactive; ? = inconclusive; / = no result shown; + = active, no number; [ ] = dose if it differs, or a comment. The list is not random: actives were taken first. Their share in the collection is about 21%. Unless noted, the call rests on the fitted dose curve; in most records, active means well fitted curve in the direction sought with a large enough effect; inconclusive means small, poorly fitted or top-dose-only effect, or another doubt; inactive means no such curve, though single readings can be large; an effect the other way counts as inactive or inconclusive.

SMILES	HCV inhibitor	AMA1 RON2 block	Shiga inhibitor	Pf growth 48h	Pf growth 96h	CHX counter
COc1cccc(C(=O)Nc2cccc(-c3nnc(-c4ccco4)o3)c2)c1	22µM	.	.	/	?	.
CCNc1nc(NC(C)C)nc(OCC)n1	.	.	.	/	?	.
CCCn1c(=O)c(C(=O)NCCc2ccc(OC)c(OC)c2)c(O)c2ccccc21	?	.	.	?	.	.
COc1cc(C)ccc1S(=O)(=O)NC(=O)C1(C)CCN1C(=O)C1(c2ccc(Cl)cc2)CCC1 (centres undefined)	/	.	/	/	/	/
Cc1nn(-c2ccccc2)c(C)c1/C=N/NC(=O)c1cc(C(C)(C)C)[nH]n1	?	.	.	?	?	.
CCN(c1ccccc1)c1nc(Cl)nc2c1cnn2C	?	.	/	/	/	/
NS(=O)(=O)c1ccc(N=Nc2c(O)c(C(=O)O)cc3ccccc23)cc1	?	.	.	?	10.4µM	.
NCCCC[C@H]1CN=C(N)N1CCC12CC3CC(CC(C3)C1)C2	.	.	.	9.3µM	3.7µM	.
CC(C)CC1Nc2ncnc(N3CCN(c4ccccc4)CC3)c2N(Cc2ccc(Br)cc2)C1=O (centres undefined)	?	.	/	2.9µM	5.9µM	/
C[C@@H]1CN([C@@H](C)CO)C(=O)CCCn2nncc2CO[C@@H]1CN(C)C(=O)Nc1cccc(C(F)(F)F)c1	/	.	/	/	/	/
CCC(Oc1ccccc1)C(=O)Nc1ccc(-c2nnc(-c3ccco3)o2)cc1 (centres undefined)	?	.	89	.	.	36
Cc1ccc(-c2nnc(N3CCN(C(=O)c4cccs4)CC3)c3ccccc23)cc1	?	.	.	8.3µM	4.7µM	.
C=CCN(c1ccc(C(=O)Nc2ccc3c(c2)n(C)c(=O)n3C)cc1)S(C)(=O)=O	.	.	/	?	?	.
COC(=O)[C@@H]1C[C@@]2(O)[C@@H](O)[C@@H](O)[C@@H](O)C[C@H]2N1Cc1cc(OC)cc(OC)c1	0.5µM	.	.	.	.	.
COc1ccc2nc(/N=C\N(C)C)sc2c1	.	.	.	.	.	.
CCC(CC)C(=O)OCC(=O)Nc1cccc([N+](=O)[O-])c1	.	.	37	.	.	15
COc1ccc(/C=C/C(=O)NCC(=O)N/N=C(/C)c2ccc(Cl)cc2)cc1	.	.	.	.	.	.
O=C(Nc1nnc(-c2ccco2)s1)c1ccccc1	.	.	88.8	.	.	44.3
O=[N+]([O-])c1cc(/C=N/N2CCN(c3ccccc3)CC2)ccc1Cl	.	.	.	.	?	.
O=C(COC(=O)c1nc(Cl)ccc1Cl)Nc1cccc(S(=O)(=O)N2CCOCC2)c1	.	.	/	/	/	/
C/C(=N\Nc1cc(C)nc(NCc2ccccc2)n1)c1cccc([N+](=O)[O-])c1	2µM	.	.	?	?	.
CCOC(=O)c1ccc(N2C(=O)C(CC(N)=O)N(CCc3ccc(OC)c(OC)c3)C2=S)cc1 (centres undefined)	.	.	.	15µM	.	.
CC(C)C(=O)Nc1nc(-c2ccccc2)ns1	?	.	95.9	.	.	48.1
COc1ccc(C(=O)COC(=O)c2cccs2)cc1	.	.	/	/	/	/
Cc1ccc(NC(=O)C2(C)CCN2CCc2ccccc2)cc1 (centres undefined)	/	.	/	/	/	/
SMILES	HCV inhibitor	AMA1 RON2 block	Shiga inhibitor	Pf growth 48h	Pf growth 96h	CHX counter
Cc1cccc(Cn2cc(/C=C/[N+](=O)[O-])c3ccccc32)c1	?	.	.	3.7µM	.	.
CCOc1ccccc1N1CCN(CC(O)COC2CCCc3ccccc32)CC1 (centres undefined)	11µM	.	.	?	?	.
COc1ccc(C(=O)C2CCCN(C(=O)c3ccc(F)cc3)C2)cc1OC (centres undefined)	/	.	.	.	.	.
CCc1ccc(N(C(=O)c2snc(C(N)=O)c2N)C(C(=O)NC2CCCC2)c2ccncc2)cc1 (centres undefined)	?	.	.	?	.	.
COc1ccc(OC)c(/C=N/NC(=O)c2cc3c(OC)cccc3[nH]2)c1	?	.	.	.	.	.
CC(=O)c1ccc(NC(=O)c2cc(Cl)sc2Cl)cc1	.	.[2.32 µM]	31.6	.	.	39.7
Brc1ccc2c(c1)C(c1ccc(N3CCOCC3)cc1)=NNC(c1cccs1)=N2	.	.	.	?	?	.
COc1ccc2nc(N=Nc3ccc(N(C)C)cc3)sc2c1	.	?	126	.	.	31
COc1ccc(C2N(c3ccc(Cl)cc3)C(=O)C3CCCN32)cc1 (centres undefined)	.	.	.	/	?	.
CCc1ccc(NC(=O)CSc2n[nH]c(=O)n2C2CC2)cc1	.	.	/	.	.	/
CN(CC(=O)Nc1ccccc1Br)CC(=O)Nc1ccccc1-c1ccccc1	?	.	/	?	?	/
CCOC(=O)C1(C(=O)OCC)NC(=O)CC1CC(C)C (centres undefined)	.	.	/	/	/	/
COC(=O)CCC(=O)Nc1cccc([N+](=O)[O-])c1	.	.	.	.	12µM	.
O=C(Nc1ccc2c(c1)OCCO2)C1CCCN(S(=O)(=O)c2cccc3nsnc23)C1 (centres undefined)	?	.	.	/	.	24.2
O=C(CCCn1c(SCc2cc(=O)n3cc(Cl)ccc3n2)nc2ccccc2c1=O)NCC1CCCO1 (centres undefined)	.	.	.	6.6µM	10µM	.
O=C(NC1CCCCC1)C(c1ccc2ncccc2c1)N(Cc1ccccc1)C(=O)c1ccc2c(c1)OCCO2 (centres undefined)	?	.	.	13µM	10µM	.
COc1ccc(-c2csc(NC(=O)C3=COCCO3)n2)c(OC)c1	?	.	/	.	.	/
Cc1cc(C)cc(CSc2ccc(S(=O)(=O)N3CCCC3)cn2)c1	?	.	/	9.28µM	9.28µM	/
COc1cccc(C(=O)Nc2sc3c(c2C#N)CCN(C(C)=O)C3)c1	.	.	.	.	.	25
Cc1noc(C)c1-c1ccc2ncnc(NCc3cccc(C(F)(F)F)c3)c2c1	/	/	.	/	/	.
COc1ccc(Cc2nc3ccc(C(=O)N(C)C(C)c4ccon4)cc3o2)cc1 (centres undefined)	.	.	49	.	.	41
Cc1cccc(N2CCN(C(=O)C3CCN(c4ncnc5c4nc4n5CCCCC4)CC3)CC2C)c1 (centres undefined)	5.62µM	.	.	.	11.7µM	.
O=C(NCc1ccccn1)Nc1ccc(Cl)c(Cl)c1	.	.	55	.	.	26
COc1ccc(CC(=O)Nc2cccc(SC)c2)cc1OC	3.98µM	.	.	.	.	.
CCOc1ccc(-c2cnc3n2CCCCC3)cc1	.	.	.	.	?	8.6
SMILES	HCV inhibitor	AMA1 RON2 block	Shiga inhibitor	Pf growth 48h	Pf growth 96h	CHX counter
Oc1ccc(C[C@H]2CNCCN2CCCCC2CCCCC2)cc1	?	.	/	8.3µM	?	/
COc1ccc(C(=O)N(CC2CCCO2)C(C(=O)NCCC(C)C)c2ccc(C)cc2)cc1OC (centres undefined)	.	.	.	?	.	.
CC(=O)c1ccc(NC(=O)CCS(=O)(=O)c2ccc3c(c2)n(C)c(=O)c(=O)n3C)cc1	.	.	.	.	9.28µM	.
Fc1cccc(Nc2nc3ccccc3n3cnnc23)c1	.	.	.	.	?	.
CCOC(=O)C1(CCOc2ccccc2)CCN(Cc2cccc3nonc23)CC1	?	.	.	?	.	.
COc1ccc(S(=O)(=O)N2CN(Cc3ccco3)c3nc4ccccc4nc32)cc1	.	.	.	12µM	.	.
COc1cc(CN2CCC(C(=O)NCC(C)(C)CN(C)C)CC2)ccc1OCc1ccccc1	?	.	/	9.28µM	?	.
CCCCCCOC(=O)C[N+](C)(C)CCOC1CC2CCC1(C)C2(C)C (centres undefined)	.	.	.	1.65µM	0.738µM	19.3

Compound activity from PubChem BioAssay.
